The text below walks through data of PubChem BioAssay (EPA / NIEHS).

The structures appear in SMILES notation. “And” between values parts separate entries of the source, which are not always exact repeats. Equal values may be shown once. More than one record can exist for a structure, and the calls need not agree. The source made the active and inactive calls. How the source made its calls: active means hit-call score of the fitted dose curve at least 0.9, where 1 is the maximum; inactive means score below 0.9.

Assay [1] in a line: BSK_hDFCGF_SRB: Viability Assessment in the BioMAP Diversity Plus: hDFCGF Assay (AID 2283061).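 Further: cells exposed to compound for 24 h before the read.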 The settings on record: primary human foreskin fibroblasts. In outline:
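SRB-based viability read on primary human skin fibroblasts at 24 h: TCA fixation, 0.1% dye, 560 nm. Gain or loss of signal is fitted against the DMSO negative control.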

Read-out in assay [2]: TIMP metallopeptidase inhibitor 1 (TIMP1), TIMP1 (gene 7076)
Briefly: BSK_hDFCGF_TIMP1: BioMAP Diversity Plus: hDFCGF Assay for TIMP metallopeptidase inhibitor 1 (TIMP1) Biomarker Activity (AID 2283062). The settings on record: primary human foreskin fibroblasts; actives raise or lower the signal. In outline: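 Bidirectional curve fitting against DMSO baseline yielded this endpoint, based on ELISA detection of TIMP-1 in primary human foreskin fibroblasts exposed to compound for 24 h.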

Read-out in assay [3]: Monokine induced gamma interferon (MIG), CXCL9 (gene 4283)
In words: BSK_hDFCGF_MIG: BioMAP Diversity Plus: hDFCGF Assay for Monokine induced gamma interferon (MIG) Biomarker Activity (AID 2283063). The settings on record: primary human foreskin fibroblasts; actives raise or lower the signal. In outline: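 Endpoint derived by bidirectional fitting relative to DMSO; MIG quantified via ELISA in primary human foreskin fibroblasts harvested 24 h after dosing.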

Read-out in assay [4]: Matrix Metallopeptidase 1 (MMP1), MMP1 (gene 4312)
Briefly: BSK_hDFCGF_MMP1: BioMAP Diversity Plus: hDFCGF Assay for Matrix Metallopeptidase 1 (MMP1) Biomarker Activity (AID 2283064). The settings on record: primary human foreskin fibroblasts; actives raise or lower the signal. The essentials: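 Primary human foreskin fibroblasts in the hDFCGF system were dosed with test chemical, and MMP1 was measured by ELISA 24 h later. Values come from bidirectional curve fitting against the DMSO baseline.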

Read-out in assay [5]: Vascular cell adhesion molecule 1 (VCAM1), VCAM1 (gene 7412)
Briefly: BSK_hDFCGF_VCAM1: BioMAP Diversity Plus: hDFCGF Assay for Vascular cell adhesion molecule 1 (VCAM1) Biomarker Activity (AID 2283065). The settings on record: primary human foreskin fibroblasts; actives raise or lower the signal. The essentials:
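Measured after 24 h chemical treatment of primary human skin fibroblasts, VCAM-1 was detected by ELISA and concentration-response analysed in both directions versus DMSO vehicle.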

Read-out in assay [6]: Plasminogen activator inhibitor-1 (PAI1), SERPINE1 (gene 5054)
Briefly: BSK_hDFCGF_PAI1: BioMAP Diversity Plus: hDFCGF Assay for Plasminogen activator inhibitor-1 (PAI1) Biomarker Activity (AID 2283066). The settings on record: primary human foreskin fibroblasts; actives raise or lower the signal. In outline:
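Human foreskin fibroblast primary cells, 24 h chemical exposure; PAI-1 measured by ELISA. Bidirectional fitting relative to DMSO; parallel cultures stained with SRB for total protein to flag overt cytotoxicity.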

Read-out in assay [7]: Intercellular Adhesion Molecule 1 (ICAM1), ICAM1 (gene 3383)
Briefly: BSK_KF3CT_ICAM1: BioMAP Diversity Plus: KF3CT Assay for Intercellular Adhesion Molecule 1 (ICAM1) Biomarker Activity (AID 2283067). The settings on record: primary human keratinocytes with fibroblasts; actives raise or lower the signal. The essentials: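 Bidirectional curve fitting against a DMSO baseline was applied to ICAM-1 ELISA signal from primary human skin co-cultures harvested 24 h after treatment, with SRB staining of parallel wells for overt cytotoxicity.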

Read-out in assay [8]: Interferon-gamma inducible Protein 10 (IP10), CXCL10 (gene 3627)
In words: BSK_KF3CT_IP10: BioMAP Diversity Plus: KF3CT Assay for Interferon-gamma inducible Protein 10 (IP10) Biomarker Activity (AID 2283068). The settings on record: primary human keratinocytes with fibroblasts; actives raise or lower the signal. In outline: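 Human keratinocyte plus foreskin fibroblast primary co-culture exposed to test chemical for 24 h; IP-10 measured by ELISA. Concentration-response fitted bidirectionally against DMSO control as baseline.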

A short description of assay [9]: BSK_KF3CT_SRB: Viability Assessment in the BioMAP Diversity Plus: KF3CT Assay (AID 2283069).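 Further: total protein by sulforhodamine B staining as a cytotoxicity measure; read 24 h after compound addition.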 The settings on record: primary human keratinocytes with fibroblasts. The essentials: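 Human primary keratinocyte plus foreskin fibroblast co-culture exposed to chemicals for 24 h. Total protein measured by 0.1% sulforhodamine B staining after 10% TCA fixation, read at 560 nm; bidirectional fitting versus DMSO baseline.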

Read-out in assay [10]: Interleukin-1 alpha (IL1a), IL1A (gene 3552)
Briefly: BSK_KF3CT_IL1a: BioMAP Diversity Plus: KF3CT Assay for Interleukin-1 alpha (IL1a) Biomarker Activity (AID 2283070). The settings on record: primary human keratinocytes with fibroblasts; actives raise or lower the signal. The essentials:
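Human keratinocyte plus foreskin fibroblast primary co-culture, sampled 24 h after chemical dosing. IL-1a measured by ELISA; responses fitted bidirectionally against DMSO baseline (negative control), so gain or loss of signal both count.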

Read-out in assay [11]: TIMP metallopeptidase inhibitor 2 (TIMP2), TIMP2 (gene 7077)
In words: BSK_KF3CT_TIMP2: BioMAP Diversity Plus: KF3CT Assay for TIMP metallopeptidase inhibitor 2 (TIMP2) Biomarker Activity (AID 2283071). The settings on record: primary human keratinocytes with fibroblasts; actives raise or lower the signal. The essentials:
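Co-culture of human primary keratinocytes and foreskin fibroblasts, measured 24 h after chemical dosing. TIMP-2 quantified by ELISA and fitted in both directions relative to DMSO. Cytotoxicity checked in parallel cultures by SRB total-protein staining.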

Read-out in assay [12]: Transforming growth factor beta 1 (TGFb1), TGFB1 (gene 7040)
Briefly: BSK_KF3CT_TGFb1: BioMAP Diversity Plus: KF3CT Assay for Transforming growth factor beta 1 (TGFb1) Biomarker Activity (AID 2283072). The settings on record: primary human keratinocytes with fibroblasts; actives raise or lower the signal. The essentials: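 Human keratinocyte/foreskin fibroblast co-culture; TGF-b1 measured by ELISA 24 h after dosing, fitted bidirectionally versus DMSO. Cytotoxicity checked in parallel cultures by total protein (SRB staining, 560 nm).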

Read-out in assay [13]: C-C motif chemokine 2 (Homo sapiens) (UniProt P13500)
Briefly: BSK_KF3CT_MCP1: BioMAP Diversity Plus: KF3CT Assay for Monocyte Chemoattractant Protein 1 (MCP1/CCL2) Biomarker Activity (AID 2283073). The settings on record: primary human keratinocytes with fibroblasts; actives raise or lower the signal. The essentials:
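Biomarker MCP-1 is measured by ELISA in primary human keratinocytes co-cultured with foreskin fibroblasts, 24 h after chemical treatment; DMSO serves as the negative control and activity baseline.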

Read-out in assay [14]: Matrix Metallopeptidase 9 (MMP9), MMP9 (gene 4318)
In words: BSK_KF3CT_MMP9: BioMAP Diversity Plus: KF3CT Assay for Matrix Metallopeptidase 9 (MMP9) Biomarker Activity (AID 2283074).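 On AC50: MMP9 protein level quantified by ELISA in the co-culture.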 The settings on record: primary human keratinocytes with fibroblasts; actives raise or lower the signal. The essentials:
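Keratinocyte plus foreskin fibroblast human primary skin co-culture was dosed with chemical and MMP-9 was quantified by ELISA 24 h later. Bidirectional curve fitting used DMSO as negative control and activity baseline.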

Read-out in assay [15]: urokinase plasminogen activator (uPA), PLAU (gene 5328)
Briefly: BSK_KF3CT_uPA: BioMAP Diversity Plus: KF3CT Assay for urokinase plasminogen activator (uPA) Biomarker Activity (AID 2283075). The settings on record: primary human keratinocytes with fibroblasts; actives raise or lower the signal. In outline: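 Human keratinocyte plus foreskin fibroblast primary co-culture exposed to chemical for 24 h. uPA levels were quantified by ELISA, and activity was fitted bidirectionally against a DMSO negative-control baseline.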

Read-out in assay [16]: CD40, CD40 (gene 958)
Briefly: BSK_LPS_CD40: BioMAP Diversity Plus: LPS Assay for CD40 Biomarker Activity (AID 2283076). The settings on record: primary human HUVEC with PBMC; actives raise or lower the signal. The essentials:
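Using a multiplexed primary human co-culture (umbilical vein endothelium plus PBMC), CD40 was read by ELISA 24 h after dosing, with cytotoxicity tracked by sulforhodamine B staining of parallel cultures and activity fitted bidirectionally versus DMSO.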

Read-out in assay [17]: E-selectin (Homo sapiens) (UniProt P16581)
In words: BSK_LPS_Eselectin: BioMAP Diversity Plus: LPS Assay for Eselectin Biomarker Activity (AID 2283077). The settings on record: primary human HUVEC with PBMC; actives raise or lower the signal. In outline: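 Dose chemical onto LPS-driven HUVEC/PBMC co-culture; after 24 h, run ELISA for E-selectin; fit up- and down-going responses relative to DMSO control.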

Read-out in assay [18]: Interleukin-8 (IL8), CXCL8 (gene 3576)
Briefly: BSK_LPS_IL8: BioMAP Diversity Plus: LPS Assay for Interleukin-8 (IL8) Biomarker Activity (AID 2283078). The settings on record: primary human HUVEC with PBMC; actives raise or lower the signal. The essentials: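 In this LPS system, chemical-treated human umbilical vein endothelium/PBMC co-cultures were harvested at 24 h for IL-8 ELISA.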

Assay [19] is described as follows: BSK_LPS_SRB: Viability Assessment in the BioMAP Diversity Plus: LPS Assay (AID 2283079).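 Further: total protein by sulforhodamine B absorbance as a cytotoxicity measure; measured one day after compound addition.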 The settings on record: primary human HUVEC with PBMC. The essentials: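 Cytotoxicity endpoint in human endothelial–PBMC co-culture: 24 h exposure, then SRB (0.1%) staining, 560 nm read.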
Read-out in assay [20]: Interleukin-1 alpha (IL1a), IL1A (gene 3552)
Briefly: BSK_LPS_IL1a: BioMAP Diversity Plus: LPS Assay for Interleukin-1 alpha (IL1a) Biomarker Activity (AID 2283080). The settings on record: primary human HUVEC with PBMC; actives raise or lower the signal. The essentials:
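Primary human HUVEC and PBMC co-culture stimulated with LPS is dosed and harvested at 24 h. Both increases and decreases in ELISA-measured IL-1a are scored relative to DMSO.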

E-selectin (Homo sapiens), sequence (P16581 whole entry, looked up): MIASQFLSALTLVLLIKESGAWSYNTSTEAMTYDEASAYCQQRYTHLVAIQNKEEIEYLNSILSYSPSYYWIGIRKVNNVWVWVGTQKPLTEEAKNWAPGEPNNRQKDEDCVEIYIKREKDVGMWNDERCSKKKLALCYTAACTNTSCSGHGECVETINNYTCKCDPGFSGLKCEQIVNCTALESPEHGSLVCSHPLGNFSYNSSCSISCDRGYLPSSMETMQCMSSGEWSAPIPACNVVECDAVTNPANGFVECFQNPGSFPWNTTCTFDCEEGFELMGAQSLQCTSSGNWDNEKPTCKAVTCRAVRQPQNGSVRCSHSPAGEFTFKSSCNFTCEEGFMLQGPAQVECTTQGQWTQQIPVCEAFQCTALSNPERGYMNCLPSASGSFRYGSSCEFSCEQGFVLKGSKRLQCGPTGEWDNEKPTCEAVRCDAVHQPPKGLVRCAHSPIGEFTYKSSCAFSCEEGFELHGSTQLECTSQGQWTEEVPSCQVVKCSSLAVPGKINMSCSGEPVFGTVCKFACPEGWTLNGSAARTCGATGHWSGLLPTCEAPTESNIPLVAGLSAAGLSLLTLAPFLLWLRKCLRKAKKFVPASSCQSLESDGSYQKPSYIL

Broadly, the AC50 is the concentration at which the activity in the assay is half-maximal. With `CC(=O)O[C@]1(C(C)=O)CC[C@H]2[C@@H]3C[C@H](C)C4=CC(=O)CC[C@]4(C)[C@H]3CC[C@@]21C`, the result in assay [1], in [2], in assay [3], in assay [4], in [5] and in assay [6] was inactive. Moreover, the outcome in assay [7], in [9], in assay [10], in assay [11], in assay [12] and in [13] was inactive. In addition, the result in [14], in [15], in [16], in [17], in [18] and in assay [19] was inactive. The outcome in [20] was inactive. Also, the AC50 in assay [8] is 2.55 µM (active).
As to `CCc1c(C)cc(N)c(CC)c1N`, the outcome in assay [1], in assay [2], in [3], in assay [4], in assay [5] and in [6] was inactive. In addition, the result in assay [7], in assay [8], in [9], in assay [11], in assay [12] and in [13] was inactive. For the same compound, the result in assay [14], in assay [15], in [16], in assay [17], in assay [18] and in assay [19] was inactive. Further, the outcome in [20] was inactive. Moreover, the AC50 in assay [10] was 1.94 µM (active).
For `O=C1CCCCCCCCCCCCCCO1`, the outcome in assay [1], in assay [2], in assay [3], in assay [4], in assay [5] and in assay [8] was inactive. Besides, the result in assay [9], in [10], in [14], in assay [15], in [16] and in assay [17] was inactive. In addition, the result in [18], in [19] and in assay [20] was inactive. The AC50 is 20 µM (active) in [6]; 17.9 µM (active) in [7]; 20 µM (active) in [11]; 20 µM (active) in assay [12]; 12.5 µM (active) in assay [13].
In the case of `C[C@H]1C[C@@H]2[C@H]([C@@H](O)C[C@@]3(C)[C@H]2CC[C@]3(O)C(=O)CO)[C@@]2(C)C=CC(=O)C=C12`, the concentration at half-maximal activity (AC50) in [1] is 394 nM (active) and 339 nM (active); in assay [4], 150 nM (active) and 626 nM (active); in assay [6], 0.15 µM (active). The result in [2], in [3], in assay [5], in [6], in assay [7] and in assay [8] was inactive. For the same compound, the result in assay [9], in assay [10], in assay [11], in [13], in assay [14] and in assay [15] was inactive. For the same compound, the outcome in assay [16], in assay [17], in assay [18], in assay [19] and in assay [20] was inactive.
Take `c1ccc2sc(SN(C3CCCCC3)C3CCCCC3)nc2c1`: the AC50 in [1] was 4.26 µM (active); in assay [6], 2.8 µM (active); in [14], 0.888 µM (active). For the same compound, the result in assay [2], in assay [3], in [4], in assay [5], in assay [7] and in assay [8] was inactive. Further, the outcome in assay [9], in [10], in [11], in assay [12], in assay [13] and in [15] was inactive. Moreover, the result in [16], in assay [17], in [18], in [19] and in [20] was inactive.
For `O=C(O)c1cn(C2CC2)c2cc(N3CCNCC3)c(F)cc2c1=O`, the outcome in assay [1], in assay [2], in [3], in assay [4], in [5] and in assay [6] was inactive. In addition, the result in [7], in [8], in assay [9], in [10], in assay [11] and in assay [12] was inactive. For the same compound, the result in assay [13], in assay [14], in [15], in assay [16], in assay [17] and in assay [18] was inactive. Moreover, the outcome in assay [19] and in assay [20] was inactive.
